Where “and” joins values, the source holds several entries; their conditions need not be identical. Identical values can stand only once. Hit rate of the full screen: of about 5,500 compounds, about 2,000 (36%) were called active. Another 18% or so got no clear call; they are omitted. No stated cut-off is given here; in the data, active means normalized growth mostly below about 0.91 (no sharp cut-off); inconclusive means no clear call, values can overlap the other calls; inactive means mostly above about 0.92. The list shows a part of the results.
Test: chemical genetic growth profiling, strain panel (AID 1159580);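 further: tested at 20 µM; growth read once vehicle control cultures reached saturation at 30 °C; 1 = growth at the plate median or of vehicle wells; lower values mean less growth of the strain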
Settings: S. cerevisiae deletion strains, growth OD

Measured: normalized growth

NS(=O)(=O)c1cc2c(cc1Cl)NCNS2(=O)=O
inactive: locus YAL013W, strain DEP1, hits give low values 1.01 | locus YAL021C, strain ccr4, hits give low values 1 | locus YAL026C, strain drs2, hits give low values 1.01 | locus YAL030W, strain snc1, hits give low values 1 | locus YAL040C, strain CLN3, hits give low values 1.01 | locus YBL061C, strain skt5, hits give low values 0.995 | locus YBR009C, strain hhf1, hits give low values 0.996 | locus YBR021W, strain FUR4, hits give low values 0.994 | locus YBR023C, strain chs3, hits give low values 0.984 | locus YBR171W, strain sec66, hits give low values 0.997 | locus YBR229C, strain ROT2, hits give low values 1 | locus YBR231C, strain swc5, hits give low values 0.976 | locus YBR279W, strain paf1, hits give low values 0.999 | locus YCL011C, strain gbp2, hits give low values 1 | locus YCL016C, strain dcc1, hits give low values 0.971 | locus YCL029C, strain bik1, hits give low values 0.996 | locus YCL061C, strain MRC1 (second series), hits give low values 1.01 | locus YCL061C, strain MRC1, hits give low values 0.999 | locus YCL069W, strain vba3, hits give low values 0.993 | locus YCR088W, strain abp1, hits give low values 0.995 | locus YDL005C, strain med2, hits give low values 0.984 | locus YDL035C, strain GPR1, hits give low values 1.02 | locus YDL040C, strain nat1, hits give low values 1 | locus YDL074C, strain BRE1, hits give low values 0.989 | locus YDL101C, strain DUN1, hits give low values 1.01 | locus YDL134C, strain PPH21, hits give low values 1.01 | locus YDL185W, strain tfp1, hits give low values 0.998 | locus YDL192W, strain arf1, hits give low values 0.999 | locus YDR001C, strain nth1, hits give low values 0.996 | locus YDR069C, strain doa4, hits give low values 1.03 | locus YDR101C, strain arx1, hits give low values 1.03 | locus YDR137W, strain rgp1, hits give low values 0.97 | locus YDR159W, strain sac3, hits give low values 1 | locus YDR162C, strain NBP2, hits give low values 1.01 | locus YDR195W, strain ref2 0.982 | locus YDR297W, strain sur2, hits give low values 1 | locus YDR318W, strain mcm21, hits give low values 0.991 | locus YDR334W, strain swr1, hits give low values 1 | locus YDR335W, strain msn5, hits give low values 1 | locus YDR363W, strain ESC2, hits give low values 1.02 | locus YDR388W, hits give low values 0.993 | locus YDR392W, strain spt3, hits give low values 0.962 | locus YDR502C, strain sam2, hits give low values 0.994 | locus YEL003W, strain gim4, hits give low values 1.01 | locus YEL037C, strain rad23, hits give low values 0.992 | locus YEL061C, strain CIN8 (second series), hits give low values 0.991 | locus YEL061C, strain CIN8, hits give low values 1 | locus YER002W, strain NOP16, hits give low values 0.996 | locus YER015W, strain faa2, hits give low values 0.983 | locus YER016W, strain bim1, hits give low values 1.01 | locus YER110C, hits give low values 0.998 | locus YER111C, strain swi4, hits give low values 0.992 | locus YER155C, strain BEM2 (second series), hits give low values 1.02 | locus YER155C, strain BEM2, hits give low values 1.01 | locus YER167W, strain BCK2, hits give low values 1 | locus YFR010W, strain ubp6, hits give low values 1 | locus YGL078C, strain dbp3, hits give low values 0.997 | locus YGL086W, strain mad1, hits give low values 0.999 | locus YGL167C, strain pmr1, hits give low values 1 | locus YGL173C, strain kem1, hits give low values 0.996 | locus YGL227W, strain vid30, hits give low values 0.996 | locus YGL240W, strain doc1, hits give low values 1 | locus YGL248W, strain PDE1, hits give low values 1 | locus YGL253W, strain hxk2, hits give low values 1 | locus YGR078C, strain PAC10, hits give low values 1.01 and 0.993 | locus YGR135W, strain pre9, hits give low values 0.984 | locus YGR229C, strain SMI1, hits give low values 1.01 | locus YGR252W, strain gcn5, hits give low values 0.969 | locus YHR013C, strain ard1, hits give low values 0.999 | locus YHR027C, strain rpn1, hits give low values 0.99 | locus YHR030C, strain SLT2, hits give low values 1.01 and 0.971 | locus YHR079C, strain IRE1 (second series), hits give low values 0.996 | locus YHR079C, strain IRE1, hits give low values 0.962 | locus YHR094C, strain hxt1, hits give low values 0.993 | locus YHR129C, strain ARP1, hits give low values 1 | locus YHR142W, strain chs7, hits give low values 0.994 | locus YHR200W, strain rpn10, hits give low values 1 | locus YIL066C, strain RNR3, hits give low values 1.01 | locus YIL073C, strain SPO22, hits give low values 1.01 | locus YIL125W, strain kgd1, hits give low values 0.996 | locus YIR030C, strain dcg1, hits give low values 1 | locus YJL092W, strain hpr5, hits give low values 1 | locus YJL095W, strain BCK1 (second series), hits give low values 1 | locus YJL095W, strain BCK1, hits give low values 1.01 and 0.976 | locus YJL115W, strain asf1, hits give low values 1.01 | locus YJL129C, strain trk1, hits give low values 1 | locus YJL134W, strain LCB3, hits give low values 1.01 | locus YJL154C, strain vps35, hits give low values 0.995 | locus YJL164C, strain tpk1, hits give low values 0.995 | locus YJL166W, strain qcr8, hits give low values 0.999 | locus YJL168C, strain set2, hits give low values 0.993 | locus YJL187C, strain SWE1 (second series), hits give low values 1.01 | locus YJL187C, strain SWE1, hits give low values 0.998 | locus YJR043C, strain POL32, hits give low values 1.02 | locus YJR066W, strain TOR1, hits give low values 0.937 | locus YJR075W, strain HOC1, hits give low values 1.01 | locus YKL009W, strain mrt4, hits give low values 1.01 | locus YKL068W, hits give low values 1 | locus YKL085W, strain MDH1 (second series), hits give low values 0.994 | locus YKL085W, strain MDH1, hits give low values 0.994 | locus YKL160W, strain elf1, hits give low values 0.988 | locus YKL190W, strain CNB1, hits give low values 1.01 | locus YKR001C, strain vps1, hits give low values 1.01 | locus YKR026C, strain gcn3, hits give low values 0.997 | locus YKR091W, strain srl3, hits give low values 0.997 | locus YLL001W, strain dnm1, hits give low values 0.98 | locus YLL026W, hits give low values 1 | locus YLL041C, strain sdh2, hits give low values 0.997 | locus YLR027C, strain aat2, hits give low values 1.01 | locus YLR039C, strain RIC1, hits give low values 0.936 | locus YLR058C, strain SHM2, hits give low values 0.989 | locus YLR102C, strain apc9, hits give low values 0.993 | locus YLR113W, strain HOG1, hits give low values 0.989 | locus YLR221C, strain rsa3, hits give low values 0.963 | locus YLR258W, strain gsy2, hits give low values 0.996 | locus YLR262C, strain YPT6 (second series), hits give low values 0.992 | locus YLR262C, strain YPT6, hits give low values 1.01 | locus YLR268W, strain sec22, hits give low values 0.991 | locus YLR320W, strain mms22, hits give low values 0.998 | locus YLR330W, strain CHS5, hits give low values 1.01 | locus YLR342W, strain FKS1 (second series), hits give low values 1.02 | locus YLR342W, strain FKS1, hits give low values 1 | locus YLR357W, strain rsc2, hits give low values 1.01 | locus YLR370C, strain arc18, hits give low values 0.983 | locus YLR371W, strain rom2, hits give low values 1 | locus YLR384C, strain iki3, hits give low values 0.996 | locus YLR418C, strain cdc73, hits give low values 0.978 | locus YML016C, strain PPZ1, hits give low values 1.01 | locus YML032C, strain rad52, hits give low values 1 | locus YML120C, strain ndi1, hits give low values 0.978 | locus YML124C, strain tub3, hits give low values 0.999 | locus YMR058W, strain fet3, hits give low values 0.998 | locus YMR078C, strain ctf18, hits give low values 0.993 | locus YMR125W, strain sto1, hits give low values 1 | locus YMR129W, hits give low values 0.995 | locus YMR205C, strain PFK2, hits give low values 0.992 | locus YMR223W, strain ubp8, hits give low values 0.985 | locus YMR231W, strain pep5, hits give low values 0.996 | locus YMR263W, strain SAP30, hits give low values 1.01 | locus YMR307W, strain GAS1, hits give low values 0.999 | locus YNL067W, strain RPL9B, hits give low values 1.01 | locus YNL071W, strain lat1, hits give low values 1 | locus YNL128W, strain TEP1, hits give low values 1.02 | locus YNL153C, strain GIM3, hits give low values 1.01 and 1.02 | locus YNL175C, strain NOP13, hits give low values 1.02 | locus YNL183C, strain NPR1, hits give low values 0.956 | locus YNL197C, strain WHI3, hits give low values 1 | locus YNL209W, strain ssb2, hits give low values 0.998 | locus YNL224C, strain SQS1, hits give low values 0.996 | locus YNL233W, strain BNI4, hits give low values 1.01 | locus YNL248C, strain rpa49, hits give low values 1.01 | locus YNL250W, strain rad50, hits give low values 0.987 | locus YNL271C, strain bni1, hits give low values 0.991 | locus YNL298W, strain CLA4, hits give low values 1 | locus YNL307C, strain MCK1, hits give low values 0.999 | locus YNL322C, strain KRE1 (second series), hits give low values 0.993 | locus YNL322C, strain KRE1, hits give low values 1 and 1.01 | locus YNR049C, strain mso1, hits give low values 1 | locus YNR052C, strain pop2, hits give low values 0.999 | locus YOL006C, strain TOP1, hits give low values 1.03 | locus YOL012C, strain htz1 0.74 | locus YOL147C, strain pex11, hits give low values 0.993 | locus YOR001W, strain rrp6, hits give low values 1.04 | locus YOR061W, strain CKA2, hits give low values 1 | locus YOR069W, strain VPS5, hits give low values 1.01 | locus YOR070C, strain gyp1, hits give low values 0.994 | locus YOR080W, strain dia2, hits give low values 1 | locus YOR083W, strain WHI5 (second series), hits give low values 0.981 | locus YOR083W, strain WHI5, hits give low values 0.988 | locus YOR106W, strain vam3, hits give low values 1.01 | locus YOR136W, strain idh2, hits give low values 0.997 | locus YOR144C, strain elg1, hits give low values 0.994 | locus YOR184W, strain ser1, hits give low values 0.994 | locus YOR231W, strain MKK1, hits give low values 0.972 | locus YOR265W, strain rbl2, hits give low values 0.997 | locus YOR270C, strain vph1, hits give low values 1.03 | locus YOR290C, strain snf2, hits give low values 0.956 | locus YOR316C, strain cot1, hits give low values 0.996 | locus YPL051W, strain arl3, hits give low values 1 | locus YPL055C, strain LGE1, hits give low values 1.02 | locus YPL078C, strain atp4, hits give low values 0.994 | locus YPL106C, strain sse1, hits give low values 0.979 | locus YPL240C, strain hsp82, hits give low values 1 | locus YPL241C, strain CIN2, hits give low values 1.01 | locus YPL256C, strain CLN2, hits give low values 0.986 | locus YPR119W, strain clb2, hits give low values 0.992 | locus YPR141C, strain kar3, hits give low values 1 | locus YPR163C, strain tif3, hits give low values 0.994 | locus YPR167C, strain met16, hits give low values 1 | strain wtn01, hits give low values 0.984
